PMC5540273 (PLoS ONE, 2017)

test system: EPHA5; details: concentration: 1 μM, replicates: in singlicate; n = 1
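Note: KINOMEscan kinase panel screen.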

Row | SMILES | %Inh [%]
1 | CCNc1nccc(-c2c(-c3ccc(F)cc3)ncn2C2CCN(C)CC2)n1 | 0
2 | Fc1cc(Cl)ccc1Nc1ccnc2cc(-c3ccc(CN4CCSCC4)o3)ccc12 [GW560106] | 0
3 | NCCC(NC(=O)c1cc(Br)c(-c2ccnc3[nH]ccc23)s1)c1ccccc1.O=C(O)C(F)(F)F.O=C(O)C(F)(F)F (stereo not drawn) [GSK1307810] | 0
4 | Cc1ccc(NC(=O)c2ccc(Cl)c(Cl)c2)cc1-c1ccc(C(=O)Nc2ccncc2)cc1 [GSK1398460] | 12
5 | O=C(O)C(F)(F)F.O=c1[nH]ccc2nc(N[C@@H]3CCNC3)nc(Nc3cc(Cl)cc(Cl)c3)c12 [GSK2188764] | 0
6 | Nc1ncnc2scc(-c3ccc(NC(=O)Cc4cc(F)ccc4F)cc3)c12.O=C(O)C(F)(F)F [SB-731254-M] | 0
7 | Cc1ccc(NC(=O)c2ccnc(N3CCCCC3)c2)cc1-c1ccc(C(=O)NCC2CC2)cc1 [GW775610] | 31
8 | Fc1cc(Cl)ccc1Nc1ccnc2cc(-c3ccc(CN4CCOCC4)o3)ccc12 [GW560109] | 0
9 | CS(=O)(=O)c1cccc(CNc2nc(Nc3ccc4c(c3)CCC(=O)N4)ncc2C(F)(F)F)c1 | 0
10 | Cc1cc(-c2c(-c3ccc(F)cc3)ncn2CCCN2CCOCC2)nc(N)n1 [SB-222517] | 9
11 | CN1CCN(Cc2ccc(NC(=O)Nc3ccc(N(C)c4ccnc(Nc5ccc(CS(C)(=O)=O)cc5)n4)cc3)cc2)CC1.Cl [GW827654] | 5
12 | COc1cccc(C2=C(Nc3cccc(O)c3)C(=O)NC2=O)c1 [SB-390771] | 0
